47 compounds from PubChem BioAssay AID652054 (National Center for Advancing Translational Sciences (NCATS), 2013) can be followed below.

About 9,100 (2.5%) of roughly 360,000 compounds were called active. Another 4% or so got no clear call; they are omitted. This is one part of a sample in which actives are shown more often than they occur. Unmarked numbers belong to inactive results. Cut-off read from the data, not from the text of the source: active = max response below about -50%; inconclusive = no clear call, values can overlap the other calls; inactive = above that.
% is set by controls: 0 for no effect and ±100 for the full control effect.

Sequence of D(3) dopamine receptor (Homo sapiens) (P35462 whole entry, looked up): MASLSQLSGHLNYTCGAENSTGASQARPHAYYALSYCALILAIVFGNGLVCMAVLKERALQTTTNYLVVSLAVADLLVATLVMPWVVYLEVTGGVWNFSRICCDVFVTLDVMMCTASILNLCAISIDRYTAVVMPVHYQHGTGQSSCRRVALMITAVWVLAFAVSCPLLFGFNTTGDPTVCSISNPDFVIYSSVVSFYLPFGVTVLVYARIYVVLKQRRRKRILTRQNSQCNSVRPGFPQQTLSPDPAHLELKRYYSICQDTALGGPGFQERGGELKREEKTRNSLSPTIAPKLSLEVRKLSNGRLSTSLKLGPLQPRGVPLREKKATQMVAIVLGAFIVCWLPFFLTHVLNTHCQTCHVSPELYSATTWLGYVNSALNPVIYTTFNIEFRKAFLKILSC

This experiment has as its target D(3) dopamine receptor (Homo sapiens) (UniProt P35462). Description: qHTS of D3 Dopamine Receptor Antagonist: qHTS. The following applies: D3R cells, DiscoveRx beta-arrestin luminescence, antagonist mode; active compounds read low. An excerpt: D3 DARs represent a very important target for the treatment of several neuropsychiatric disorders. Indeed, one of the most promising therapeutic applications for the D3 DAR is in the area of addiction and related disorders. […] These findings have been observed with a number of addictive substances including cocaine, amphetamine, nicotine, and alcohol. […] Antagonism of the D3 DAR may also be therapeutic in the treatment of schizophrenia or psychosis. […] Since the D3 DAR is expressed in areas of the CNS associated with the control of mood and emotion, it has been hypothesized that selective antagonism of the D3 DAR may be effective in treating psychosis without inducing the motor side effects typically seen with D2 DAR antagonists.
This part of the project aims to discover novel antagonist.
NIH Chemical Genomics Center [NCGC]
NIH Molecular Libraries Probe Centers Network [MLPCN]
Assay Submitter (PI): David Sibley, NINDS
Freshly passaged cells are plated in 1536 well white, solid bottom plates at a density of 1500 cells/well in 3microl of complete media. After an overnight incubation at 37 degrees C in 5% CO2, cells are loaded with 23nl of test compound from the compound library (as well as dopamine controls) using a 1536 pintool and incubated at 37 degrees C for 90 minutes. Two microliters of DiscoveRx reagent is then added to all cells, and they are incubated for an additional 30 - 60 minutes at room temperature. Following incubation, luminescence is measured on a ViewLux CCD-based luminometer reader using a 20 sec exposure time.
A general note: In qHTS, concentration-response curves come from the screen itself.
Regarding `CCOC(=O)[C@]12Cc3ccccc3[C@H]1N(C1CCCCC1)C(=O)c1cc(OC)ccc12`, the max response, negative = inhibition was -14.9%.
On to `Fc1ccc(C2N3CCCN23)cc1` (configuration not stated), for which the max response, negative = inhibition was 17.3%.
The figure for `CSc1ccc(C(=O)C2CCCN(Cc3ccn[nH]3)C2)cc1` (configuration not stated) is 2.56%; for `Oc1cc2c(cc1CN1CCN(c3ccccc3)CC1)OCO2` it is -71.5% (active); for `O=[N+]([O-])c1ccc(C2C3C(c4ccccc4)=NC4(CCCCC4)N32)cc1` (configuration not stated) it is 4.9%.
With `Cc1cccc(-n2c(C)nc3cc(C(=O)N4CCC5(CC4)OCCO5)ccc32)c1`, the max response, negative = inhibition was -5.12%.
For `Cc1ccc(Cn2c(C)c3cnn(CC(=O)N4CCC5(CC4)OCCO5)c(=O)c3c2C)cc1` the value was 3.94%; for `C=CCN1C(=O)NC(=O)/C(=C/c2ccc(OCC(=O)Nc3ccc(C)cc3)cc2)C1=O`, -2.43%; for `COc1ccc2c(c1O)-c1cccc3c1[C@@H](C2)N(C)CC3`, -64.4% (active).
In the case of `CCOC(=O)C1CN(C)CCC1=O` (configuration not stated), the max response, negative = inhibition was -50.3% (active).
In the case of `O=C1NC(=O)C(Cc2ccccc2)C(=O)N1`, the max response, negative = inhibition was 4.35%.
In the case of `Cc1cccc(NC(=O)N2CC3CC(C2)c2cccc(=O)n2C3)c1` (configuration not stated), the max response, negative = inhibition is 8.44%.
As to `CCC(=O)OC(Cc1ccccc1)(c1ccccc1)C(C)CN(C)C` (configuration not stated), the max response, negative = inhibition is -66% (active).
As for `CCOc1cccc(=NC2CCCCC2)c2c(C)[nH]c(C)c12`, the max response, negative = inhibition is 13.5%.
In the case of `O=P(OC1=CCCCC1)(c1ccccc1)c1ccccc1`, the max response, negative = inhibition was 16.2%.
The figure for `CC(C)c1ccc(O)c(CN2CCN(c3ccccc3)CC2)c1` is -71% (active); for `COc1ccc(C2C=C(C)Oc3c2c(=O)oc2ccccc32)cc1OC` (configuration not stated) it is 1.55%.
For `CCOC(=O)[C@]12Cc3cc(OC)ccc3[C@H]1N(C(C)C)C(=O)c1ccccc12` the value was 0.502%.
With `C[C@]12CCC3C(CC[C@H]4[C@H](O)[C@H](O)CC[C@]34C)C1CC[C@@H]2O` (some centres not stated), the max response, negative = inhibition is 2.6%.
Turning to `CC(=O)N1CN2CN(C(C)=O)CC(C(=O)c3ccc(Br)cc3)(C2)C1`, the max response, negative = inhibition was 2.09%.
For `CCN1CCN(Cc2cc(OC)c3c(c2)OCO3)CC1` the value was 2.18%; for `CCC(=O)CC(c1ccc([N+](=O)[O-])cc1)c1c(O)c2ccccc2oc1=O` (configuration not stated), -88.6% (active); for `CN1CCC(OC(=O)c2cccc(F)c2)CC1`, -13.8%.
The figure for `c1ccc(C(CN2CCCCC2)c2ccccc2)cc1` is 5.85%; for `COc1c(O)ccc2c1-c1c3c(cc4c1C(C2)N(C)CC4)OCO3` (configuration not stated) it is -20.5%; for `CCN1CCN(C(=O)Cc2coc3cc(C)cc(C)c23)CC1` it is -9.21%.
For `COC1=C[C@@H]2[C@@H]3Cc4ccc(OC)c(O)c4[C@]2(CCN3C)CC1=O` the value was 2.57%.
`Cc1ccc(CN2CCCC(C(=O)c3ccc4c(c3)OCO4)C2)cc1C` (configuration not stated): the max response, negative = inhibition was -74.3% (active).
The figure for `COc1cccc(CN2CCCC(C(=O)c3ccccc3SC)C2)c1O` (configuration not stated) is -25.9%.
`O=C(O)C1CSC(c2cccnc2)N1` (configuration not stated): the max response, negative = inhibition was -75.1% (active).
For `Nc1ccc(C(=O)N/N=C2/CN3CCC2CC3)cc1`, the max response, negative = inhibition was -6.03%.
With `Cc1cc2ccccn2c1C(C[N+](=O)[O-])c1c(F)cccc1Cl` (configuration not stated), the max response, negative = inhibition is -52.4% (active).
Consider `CN1CCN(C(=O)COc2ccc(C(C)(C)C)cc2Br)CC1`, for which the max response, negative = inhibition was 0%.
For `CCN1CC2C3CCC(C)(O3)C2C1` (configuration not stated), the max response, negative = inhibition is -7.4%.
With `Cc1cc(C)cc(NC(=S)NC2CC3CCCC(C2)N3Cc2cccs2)c1` (configuration not stated), the max response, negative = inhibition was -81.8% (active).
For `Clc1ccc2nc3c(c(-c4ccccc4)c2c1)CNCC3`, the max response, negative = inhibition was -1.49%.
Take `C[C@]12CC[C@H](O)CC1=C([N+](=O)[O-])CC1C2CC[C@@]2(C)C1CC[C@@H]2O` (some centres not stated): the max response, negative = inhibition is 10.3%.
With `COc1cc(C(c2c(O)c3ccccc3oc2=O)c2c(C)n(C)n(-c3ccccc3)c2=O)ccc1O` (configuration not stated), the max response, negative = inhibition was 9.1%.
As for `Cc1nc2nc(C)c(CCC(=O)N3CCC4(CC3)OCCO4)c(C)n2n1`, the max response, negative = inhibition is -10.8%.
On to `O=C1C2CCN(CC2)C1(CO)CO`, for which the max response, negative = inhibition was 5.89%.
`Cc1ccc(-n2c(-c3ccc([N+](=O)[O-])cc3)nc3ccccc3c2=O)cc1`: the max response, negative = inhibition is 7.83%.
Take `COc1ccc(-n2nnnc2C(c2cccc3ccccc23)N2CCC(n3c(=O)[nH]c4ccccc43)CC2)cc1` (configuration not stated): the max response, negative = inhibition was 117%.
On to `Cn1cc(C(=O)OCC(=O)N2CCCC2)c2ccccc21`, for which the max response, negative = inhibition was 0%.
`COc1ccc(C(=O)C2CCCN(Cc3ccc(C)s3)C2)cc1OC` (configuration not stated): the max response, negative = inhibition is 1.99%.
Consider `c1cc2c(cc1C1OCC3C(c4ccc5c(c4)OCO5)OCC13)OCO2` (configuration not stated), for which the max response, negative = inhibition was 1.57%.
Turning to `c1ccc(N2Cc3ccccc3-n3nncc3C2)nc1`, the max response, negative = inhibition was -20.4%.
On to `CN(C)CC1Oc2ccccc2OC1(O)c1ccccc1` (configuration not stated), for which the max response, negative = inhibition is -95.3% (active).
